# According to PubChem BioAssay (EPA / NIEHS):
# Active and inactive are the calls of the source. How the source made its calls: active means hit-call score of the fitted dose curve at least 0.9, where 1 is the maximum; inactive means score below 0.9.
# Assays:
# [1] = read-out: TIMP metallopeptidase inhibitor 2 (TIMP2), TIMP2 (gene 7077); assay: BSK_KF3CT_TIMP2: BioMAP Diversity Plus: KF3CT Assay for TIMP metallopeptidase inhibitor 2 (TIMP2) Biomarker Activity (AID 2283071); conditions: primary human keratinocytes with fibroblasts; actives raise or lower the signal
# How it was run: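 Human primary keratinocyte/foreskin fibroblast co-culture dosed with chemical and sampled at 24 h. TIMP-2 levels quantified by ELISA; bidirectional fitting against DMSO negative control as baseline.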
# [2] = read-out: Transforming growth factor beta 1 (TGFb1), TGFB1 (gene 7040); assay: BSK_KF3CT_TGFb1: BioMAP Diversity Plus: KF3CT Assay for Transforming growth factor beta 1 (TGFb1) Biomarker Activity (AID 2283072); conditions: primary human keratinocytes with fibroblasts; actives raise or lower the signal
# How it was run: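 Human keratinocyte plus foreskin fibroblast primary co-culture, dosed with chemical for 24 h. TGF-b1 quantified by ELISA. Activity fitted bidirectionally against DMSO negative control as baseline.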
# [3] = read-out: Matrix Metallopeptidase 9 (MMP9), MMP9 (gene 4318); assay: BSK_KF3CT_MMP9: BioMAP Diversity Plus: KF3CT Assay for Matrix Metallopeptidase 9 (MMP9) Biomarker Activity (AID 2283074); conditions: primary human keratinocytes with fibroblasts; actives raise or lower the signal;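 on AC50: MMP9 protein level quantified by ELISA in the co-culture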
# How it was run: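 Keratinocyte plus foreskin fibroblast human primary skin co-culture was dosed with chemical and MMP-9 was quantified by ELISA 24 h later. Bidirectional curve fitting used DMSO as negative control and activity baseline.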
# [4] = read-out: urokinase plasminogen activator (uPA), PLAU (gene 5328); assay: BSK_KF3CT_uPA: BioMAP Diversity Plus: KF3CT Assay for urokinase plasminogen activator (uPA) Biomarker Activity (AID 2283075); conditions: primary human keratinocytes with fibroblasts; actives raise or lower the signal
# How it was run: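 Human keratinocyte plus foreskin fibroblast primary co-culture exposed to chemical for 24 h. uPA levels were quantified by ELISA, and activity was fitted bidirectionally against a DMSO negative-control baseline.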
# CD40, CD40 (gene 958) [5] = assay: BSK_LPS_CD40: BioMAP Diversity Plus: LPS Assay for CD40 Biomarker Activity (AID 2283076); conditions: primary human HUVEC with PBMC; actives raise or lower the signal
# How it was run: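 HUVEC plus PBMC co-culture stimulated with LPS; CD40 quantified by ELISA 24 h after compound dosing. Fitting was bidirectional relative to DMSO. SRB staining of parallel cultures flagged overt cytotoxicity.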
# [6] = read-out: E-selectin (Homo sapiens) (UniProt P16581); assay: BSK_LPS_Eselectin: BioMAP Diversity Plus: LPS Assay for Eselectin Biomarker Activity (AID 2283077); conditions: primary human HUVEC with PBMC; actives raise or lower the signal
# How it was run: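 Human umbilical vein endothelial cells co-cultured with PBMC under LPS stimulation; cell-surface E-selectin measured by ELISA 24 h after dosing. Change in either direction versus DMSO, with SRB total-protein staining in parallel cultures for cytotoxicity.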
# [7] = read-out: Interleukin-8 (IL8), CXCL8 (gene 3576); assay: BSK_LPS_IL8: BioMAP Diversity Plus: LPS Assay for Interleukin-8 (IL8) Biomarker Activity (AID 2283078); conditions: primary human HUVEC with PBMC; actives raise or lower the signal
# How it was run: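 Human umbilical vein endothelial cells co-cultured with PBMC, LPS-stimulated, exposed to compound for 24 h. IL-8 quantified by ELISA; fitted in both directions against DMSO, with SRB total-protein staining of parallel cultures for cytotoxicity.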
# [8] = read-out: Monocyte Chemoattractant Protein-1 (MCP1), CCL2 (gene 6347); assay: BSK_LPS_MCP1: BioMAP Diversity Plus: LPS Assay for Monocyte Chemoattractant Protein-1 (MCP1) Biomarker Activity (AID 2283081); conditions: primary human HUVEC with PBMC; actives raise or lower the signal;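 on AC50: secreted MCP-1 protein quantified by ELISA in culture supernatant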
# How it was run: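 Human umbilical vein endothelial cells co-cultured with PBMC, LPS-stimulated; secreted MCP-1 measured by ELISA 24 h after compound addition. Bidirectional curve fitting against DMSO baseline; SRB total-protein staining in parallel cultures for cytotoxicity.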
# [9] = BSK_LPS_PGE2: BioMAP Diversity Plus: LPS Assay for Prostaglandin E2 (PGE2) Biomarker Activity (AID 2283082); conditions: primary human HUVEC with PBMC; actives raise or lower the signal
# How it was run: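 HUVEC plus PBMC co-culture stimulated with LPS; secreted PGE2 quantified by ELISA 24 h after chemical dosing. Activity fitted bidirectionally against DMSO as negative control and baseline; parallel SRB total-protein staining served as cytotoxicity check.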
# [10] = read-out: Macrophage colony-stimulating factor (MCSF), CSF1 (gene 1435); assay: BSK_LPS_MCSF: BioMAP Diversity Plus: LPS Assay for Macrophage colony-stimulating factor (MCSF) Biomarker Activity (AID 2283083); conditions: primary human HUVEC with PBMC; actives raise or lower the signal
# How it was run: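 HUVEC–PBMC co-culture, M-CSF measured by ELISA 24 h after chemical dosing. Fitted in both directions relative to DMSO as negative control; overt cytotoxicity assessed by SRB total-protein staining in parallel cultures.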
# [11] = read-out: Tissue Factor, F3 (gene 2152); assay: BSK_LPS_TissueFactor: BioMAP Diversity Plus: LPS Assay for Tissue Factor Biomarker Activity (AID 2283084); conditions: primary human HUVEC with PBMC; actives raise or lower the signal
# How it was run: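 Human umbilical vein endothelial cells co-cultured with PBMC were dosed with compound. Cell-surface CD142 was measured by ELISA 24 h later. Activity was fitted bidirectionally against DMSO, with SRB total-protein staining in parallel cultures for cytotoxicity.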
# [12] = read-out: Vascular cell adhesion molecule 1 (VCAM1), VCAM1 (gene 7412); assay: BSK_LPS_VCAM1: BioMAP Diversity Plus: LPS Assay for Vascular cell adhesion molecule 1 (VCAM1) Biomarker Activity (AID 2283086); conditions: primary human HUVEC with PBMC; actives raise or lower the signal
# How it was run: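 Human umbilical vein endothelial cells co-cultured with peripheral blood mononuclear cells under LPS stimulation were exposed to test chemical for 24 h. VCAM-1 levels were then measured by ELISA, with bidirectional curve fitting relative to DMSO as negative control and baseline.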
# CD38, CD38 (gene 952) = assay: BSK_SAg_CD38: BioMAP Diversity Plus: SAg Assay for CD38 Biomarker Activity (AID 2283087); conditions: primary human HUVEC with PBMC; actives raise or lower the signal
# How it was run: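 Fluorescence ELISA of cell-surface CD38 served as the read-out, with either increase or decrease fitted against DMSO controls. Cells were a human umbilical vein endothelium plus PBMC co-culture under SEB/TSST-1 stimulation, measured 24 h after dosing.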
# CD40, CD40 (gene 958) [13] = assay: BSK_SAg_CD40: BioMAP Diversity Plus: SAg Assay for CD40 Biomarker Activity (AID 2283088); conditions: primary human HUVEC with PBMC; actives raise or lower the signal
# How it was run: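 HUVEC plus PBMC co-culture, superantigen-activated, with CD40 read by ELISA 24 h after dosing. Curves fitted in both directions against DMSO. Overt cytotoxicity checked by parallel SRB total-protein staining.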
# CD69, CD69 (gene 969) = assay: BSK_SAg_CD69: BioMAP Diversity Plus: SAg Assay for CD69 Biomarker Activity (AID 2283089); conditions: primary human HUVEC with PBMC; actives raise or lower the signal;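 on AC50: cell surface CD69 protein quantified by ELISA with fluorescence detection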
# How it was run: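 HUVEC co-cultured with PBMC were dosed with chemical, and CD69 was measured by ELISA with fluorescence read-out 24 h later. Bidirectional curve fitting used DMSO as negative control and activity baseline.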
# [14] = read-out: Monocyte Chemoattractant Protein-1 (MCP1), CCL2 (gene 6347); assay: BSK_SAg_MCP1: BioMAP Diversity Plus: SAg Assay for Monocyte Chemoattractant Protein-1 (MCP1) Biomarker Activity (AID 2283090); conditions: primary human HUVEC with PBMC; actives raise or lower the signal
# How it was run: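 MCP-1 levels in the endothelial–PBMC SAg co-culture were quantified by ELISA at 24 h post-dosing; both increases and decreases versus DMSO scored. Cytotoxicity monitored by SRB total protein in parallel cultures.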
# [15] = read-out: C-C motif chemokine 2 (Homo sapiens) (UniProt P13500); assay: BSK_KF3CT_MCP1: BioMAP Diversity Plus: KF3CT Assay for Monocyte Chemoattractant Protein 1 (MCP1/CCL2) Biomarker Activity (AID 2283073); conditions: primary human keratinocytes with fibroblasts; actives raise or lower the signal
# How it was run: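 Human keratinocyte–foreskin fibroblast co-culture; MCP-1 measured by ELISA 24 h after dosing. Bidirectional fit vs DMSO; cytotoxicity tracked by SRB total protein in parallel cultures.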
# [16] = read-out: Interleukin-1 alpha (IL1a), IL1A (gene 3552); assay: BSK_LPS_IL1a: BioMAP Diversity Plus: LPS Assay for Interleukin-1 alpha (IL1a) Biomarker Activity (AID 2283080); conditions: primary human HUVEC with PBMC; actives raise or lower the signal
# How it was run: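 Human umbilical vein endothelial cells co-cultured with PBMC and stimulated with LPS; IL-1a measured by ELISA 24 h after dosing. Bidirectional fitting against DMSO; cytotoxicity checked by SRB staining in parallel cultures.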
# [17] = BSK_LPS_SRB: Viability Assessment in the BioMAP Diversity Plus: LPS Assay (AID 2283079); conditions: primary human HUVEC with PBMC;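 further: total protein by sulforhodamine B absorbance as a cytotoxicity measure; measured one day after compound addition; fitted in both directions against DMSO so loss or gain of signal counts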
# How it was run: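 Co-culture of human umbilical vein endothelial cells and PBMC, read 24 h after dosing. Total protein by 0.1% SRB staining after 10% TCA fixation, absorbance at 560 nm; bidirectional fit against DMSO.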
# [18] = read-out: Tumor necrosis factor (Homo sapiens) (UniProt P01375); assay: BSK_LPS_TNFa: BioMAP Diversity Plus: LPS Assay for Tumour Necrosis Factor alpha (TNFa) Biomarker Activity (AID 2283085); conditions: primary human HUVEC with PBMC; actives raise or lower the signal
# How it was run: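 Human umbilical vein endothelial cells co-cultured with PBMC were exposed to test chemical and TNFa measured by ELISA 24 h after dosing. Bidirectional curve fitting was done relative to DMSO as negative control and baseline.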
# Chain of E-selectin (Homo sapiens) (P16581 whole entry, looked up): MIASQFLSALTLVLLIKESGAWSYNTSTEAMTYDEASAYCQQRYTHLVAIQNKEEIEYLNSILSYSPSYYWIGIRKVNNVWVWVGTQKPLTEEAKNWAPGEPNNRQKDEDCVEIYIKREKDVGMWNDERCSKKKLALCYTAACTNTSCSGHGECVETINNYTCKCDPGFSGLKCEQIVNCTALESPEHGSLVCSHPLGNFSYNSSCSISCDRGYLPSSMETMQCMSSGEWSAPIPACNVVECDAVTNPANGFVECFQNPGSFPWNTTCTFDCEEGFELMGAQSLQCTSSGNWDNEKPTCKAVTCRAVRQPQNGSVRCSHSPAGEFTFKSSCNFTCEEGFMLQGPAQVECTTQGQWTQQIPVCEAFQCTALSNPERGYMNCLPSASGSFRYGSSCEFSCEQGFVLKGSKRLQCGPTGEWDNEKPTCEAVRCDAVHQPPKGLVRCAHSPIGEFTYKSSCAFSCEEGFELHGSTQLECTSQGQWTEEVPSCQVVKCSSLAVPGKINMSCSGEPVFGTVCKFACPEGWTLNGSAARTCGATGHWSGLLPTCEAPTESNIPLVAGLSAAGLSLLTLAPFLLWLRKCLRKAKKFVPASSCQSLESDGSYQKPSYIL
# Chain of Tumor necrosis factor (Homo sapiens) (P01375 whole entry, looked up): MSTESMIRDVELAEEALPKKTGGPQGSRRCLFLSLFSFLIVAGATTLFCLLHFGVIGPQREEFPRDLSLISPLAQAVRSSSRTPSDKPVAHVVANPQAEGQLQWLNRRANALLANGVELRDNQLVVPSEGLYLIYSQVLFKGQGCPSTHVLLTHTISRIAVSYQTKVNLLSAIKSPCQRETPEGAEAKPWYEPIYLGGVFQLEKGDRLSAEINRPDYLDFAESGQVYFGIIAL
structure (smiles),measurement,setting,value
C=C(C)C(=O)[O][Sn]([CH2]CCC)([CH2]CCC)[CH2]CCC,AC50,[1],0.148 µM (active)
same,AC50,[2],0.148 µM (active)
same,AC50,[3],0.148 µM (active)
same,AC50,[4],0.148 µM (active)
same,AC50,"CD40, CD40 (gene 958) [5]",0.148 µM (active)
same,AC50,[6],0.148 µM (active)
same,AC50,[7],0.38 µM (active)
same,AC50,[8],0.331 µM (active)
same,outcome,[9],inactive
same,AC50,[10],0.148 µM (active)
same,AC50,[11],0.148 µM (active)
same,AC50,[12],0.148 µM (active)
same,AC50,"CD38, CD38 (gene 952)",0.248 µM (active)
same,AC50,"CD40, CD40 (gene 958) [13]",0.148 µM (active)
same,AC50,"CD69, CD69 (gene 969)",0.148 µM (active)
same,AC50,[14],0.352 µM (active)
COC(=O)c1sccc1S(=O)(=O)NC(=O)Nc1nc(C)nc(OC)n1,outcome,[1],inactive
same,outcome,[2],inactive
same,outcome,[15],inactive
same,outcome,[3],inactive
same,outcome,[4],inactive
same,outcome,"CD40, CD40 (gene 958) [5]",inactive
same,outcome,[6],inactive
same,outcome,[7],inactive
same,outcome,[16],inactive
same,outcome,[8],inactive
same,outcome,[9],inactive
same,outcome,[10],inactive
same,outcome,[11],inactive
same,outcome,[12],inactive
same,outcome,"CD38, CD38 (gene 952)",inactive
same,outcome,"CD40, CD40 (gene 958) [13]",inactive
same,outcome,"CD69, CD69 (gene 969)",inactive
same,outcome,[14],inactive
Oc1ccc(-c2ccccc2)cc1,outcome,[2],inactive
same,AC50,[15],0.016 µM (active)
same,outcome,[3],inactive
same,outcome,[4],inactive
same,outcome,"CD40, CD40 (gene 958) [5]",inactive
same,outcome,[6],inactive
same,outcome,[7],inactive
same,outcome,[17],inactive
same,outcome,[16],inactive
same,outcome,[8],inactive
same,outcome,[9],inactive
same,outcome,[10],inactive
same,outcome,[11],inactive
same,outcome,[12],inactive
same,outcome,"CD38, CD38 (gene 952)",inactive
same,outcome,"CD40, CD40 (gene 958) [13]",inactive
same,outcome,"CD69, CD69 (gene 969)",inactive
same,outcome,[14],inactive
ClC(Cl)=C(Cl)C(Cl)=C(Cl)Cl,AC50,[1],26.9 µM (active)
same,AC50,[2],29.2 µM (active)
same,AC50,[15],20 µM (active)
same,AC50,[3],28.9 µM (active)
same,outcome,[4],inactive
same,AC50,"CD40, CD40 (gene 958) [5]",31.4 µM (active)
same,outcome,[6],inactive
same,outcome,[7],inactive
same,outcome,[8],inactive
same,outcome,[9],inactive
same,AC50,[10],32.1 µM (active)
same,AC50,[11],33.2 µM (active)
same,AC50,[12],31.4 µM (active)
same,outcome,"CD38, CD38 (gene 952)",inactive
same,outcome,"CD40, CD40 (gene 958) [13]",inactive
same,outcome,"CD69, CD69 (gene 969)",inactive
same,outcome,[14],inactive
CC(C)(OO)c1ccccc1,outcome,[1],inactive
same,outcome,[2],inactive
same,outcome,[15],inactive
same,outcome,[3],inactive
same,outcome,[4],inactive
same,outcome,"CD40, CD40 (gene 958) [5]",inactive
same,outcome,[6],inactive
same,outcome,[7],inactive
same,outcome,[17],inactive
same,outcome,[8],inactive
same,outcome,[9],inactive
same,outcome,[10],inactive
same,outcome,[11],inactive
same,outcome,[18],inactive
same,outcome,[12],inactive
same,outcome,"CD38, CD38 (gene 952)",inactive
same,outcome,"CD40, CD40 (gene 958) [13]",inactive
same,outcome,"CD69, CD69 (gene 969)",inactive
same,outcome,[14],inactive
COc1cc(OC)nc(NC(=O)NS(=O)(=O)c2ncccc2C(=O)N(C)C)n1,outcome,[1],inactive
same,outcome,[2],inactive
same,outcome,[15],inactive
same,outcome,[3],inactive
same,outcome,[4],inactive
same,outcome,"CD40, CD40 (gene 958) [5]",inactive
same,outcome,[6],inactive
same,outcome,[7],inactive
same,outcome,[8],inactive
same,outcome,[9],inactive
same,outcome,[10],inactive
same,outcome,[11],inactive
same,outcome,[18],inactive
same,outcome,[12],inactive
same,outcome,"CD38, CD38 (gene 952)",inactive
same,outcome,"CD40, CD40 (gene 958) [13]",inactive
same,outcome,"CD69, CD69 (gene 969)",inactive
same,outcome,[14],inactive
